# Assay results taken from PubChem BioAssay (NCI).
# About 83,000 compounds went through this panel and 20% of them were active in at least one assay; those are over-represented in the sample as a whole.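 Cells were grown in 96-well plates and exposed to the test compound at a single concentration for 48 hours; results are reported as percent growth, with values below 10 considered active.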 A number with no mark means an inactive call. The source made the active and inactive calls.
# Test system: NCI-H226 lung
# Assay: NCI-60 one-dose screen, 48 h (100 = growth as untreated, 0 = no growth, -100 = all killed)
# Conditions: 10 µM unless noted
# Protocol: Growth inhibition of the NCI-H226 human Non-Small Cell Lung tumor cell line is measured as a screen for anti-cancer activity. Cells are grown in 96 well plates and exposed to the test compound for 48 hours. Compounds are tested at a single concentration, which is 10^-5 M for most compounds. The reported endpoint is percent growth (GI% or GIPRCNT), where numbers from 0 - 100% represent growth inhibition, and numbers from -100% - 0 represent cell death. For example, a value of 40 represents 60% growth inhibition. A value of 0 means no net growth occurred over the course of the experiment. A value of -40 indicates 40% of cells at the beginning of the experiment died by the end of the experiment. A value of -100 means all cells are dead at the end of the experiment.
# NCI-60 Human Tumor Cell Lines Screen was performed using the standard one-dose NCI protocol, which is described in more detail at https://dtp.cancer.gov/discovery_development/nci-60/default.htm.
# Compounds with GIPRCNT values below 10 were considered active. Activity score was based on GIPRCNT using the following formula: […]
# Score is 0 for GIPRCNT values of 100 or above, 50 for GIPRCNT values of 0, and 100 for GIPRCNT values of -100.
row,SMILES,growth
1,C=CCN=c1sc(-c2ccc3ccccc3c2)cn1NC(=O)c1cc2ccc1CCc1ccc(cc1)CC2,75.2%
2,COc1ccc(C(c2cc(OC)c(OC)c(OC)c2)N2CCCCC2)cc1 (stereo not given),55.5%
3,CCOC(=O)NCCCC(=O)NCCc1ccccc1,96.3%
4,Clc1ccc2nn3c4ccccc4c(OCCN4CCOCC4)nc3c2c1,94.6%
5,Oc1nc(NCc2ccccc2)sc1/C=C1\C=Nc2ncccc21,62.3%
6,Fc1ccc(/C=C/[C@@H]2C[C@@H](F)CCO2)cc1,101%
7,C=C1C(=O)O[C@H]2[C@H]1CC/C(COC(=O)NCc1ccc(Cn3c(=O)sn(-c4ccccc4)c3=O)cc1)=C\CC[C@@]1(C)O[C@@H]21,55.1%
8,COc1cc(Cc2cc(OC)c(O)c(OC)c2)cc(OC)c1O,106%
9,O=C(O)c1cn(C2CC2)c2cc(N3CCN(C(=O)N4CCOCC4)CC3)c(F)cc2c1=O,99.3%
10,CCCCCCCCCCOC(=O)c1nn(C(C)=O)c2cc(C)c(C)cc12,87.8%
11,CC(=O)Nc1sc2c(c1-c1nc3ccccc3s1)CNC2,26%
12,COc1ccccc1S(=O)(=O)Nc1ccc2c3c(cc(CCC(=O)NCCCCNc4cccc5c4C(=O)N(C4CCC(=O)NC4=O)C5=O)cc13)C(=O)N2C (stereo not given),-0.85% (active)
13,COc1ccc(N/N=C/c2cn(-c3ccc(C(=O)O)cc3)nc2-c2cc3ccccc3oc2=O)cc1,75.3%
14,COc1ccc(/C=N/NC(=O)Cn2c(-c3ccc(S(C)(=O)=O)cc3)nc3ccccc32)cc1,99.6%
15,O=C(C[C@]1(O)C(=O)Nc2ccc(Br)cc21)c1ccco1,92.9%
16,CC(C)(C)c1ccc(C(=O)N/N=C/c2ccc(O)cc2O)cc1,12.1%
17,COc1ccc(-c2nc3c(c(-c4ccc(Cl)cc4)nn3-c3ccccc3)c(-c3ccccc3)c2C#N)cc1,97.4%
18,CCOC(=O)C#Cc1c(C(=O)OCC)nnn1[C@@H]1O[C@H](COC)[C@@H](OC)[C@H]1OC,82.6%
19,CN(C)CCn1c(=O)c2ccccc2n2nc3ccccc3c12,84.8%
20,COc1ccc(C2[C@@H](Cl)C(=O)N2c2cc(OC)c(OC)c(OC)c2)cc1Cl (stereo not given in full),59.8%

row,SMILES,growth
1,Cc1ccc(S(=O)(=O)OC[C@]23CCC(C)(C)C[C@H]2C2=CC[C@@H]4[C@@]5(C)CCCNC(C)(C)[C@@H]5CC[C@@]4(C)[C@]2(C)CC3)cc1,81.8%
2,CCCC(O)Cn1ncc(C(=O)OCC)c1NC(=O)NCc1cccc(C(F)(F)F)c1 (stereo not given),103%
3,CNC(=O)c1cc(Oc2ccc3c(c2)sc2nc(-c4ccc(Cl)c(C(F)(F)F)c4)cn23)ccn1,52.6%
4,C=C1SC(=Nc2ccccc2Cl)N(C(=O)c2sc3ccccc3c2Cl)C1(C)C,77.1%
5,CN1CCN(Cc2ccc(NC(=O)c3cncc(C#Cc4cnc(N)cc4C#N)c3)cc2C(F)(F)F)CC1,7.61% (active)
6,CCOC(=O)/C(=C(/C)NCC(C)C)c1cc(O)c(O)c2c(C)cc(=O)[nH]c12,71.9%
7,c1cc(OCCCCCOc2cccc(-c3nc4ccccc4[nH]3)c2)cc(-c2nc3ccccc3[nH]2)c1,10.2%
8,C#Cc1cccc(NC(=O)C2CCCCN2C(=O)CCl)c1 (stereo not given),-53.4% [8.25 µM] (active)
9,Nc1nc(N(Cc2ccccc2)c2ccccc2)c2cn[nH]c2n1,98.3%
10,CC(C)NS(=O)(=O)/N=C1\NC(=O)NC1=C(Cl)Cl,95.3%
11,COc1ccc(/C=C/C(c2cc(OC)c(OC)c(OC)c2)n2cncn2)cc1O (stereo not given),62.2%
12,CC1(C)N=C(N)N=C(N)N1c1ccc(S(=O)(=O)Nc2nccs2)cc1,101%
13,O=C(c1cccc(N2CCOCC2)n1)c1c[nH]c2ccccc12,82.8%
14,CCN1C2CCC1/C(=C\c1ccccc1)C(=O)/C2=C/c1ccccc1,59.9%
15,O=C(/C=C/C12c3ccccc3C(c3ccccc31)C1C(=O)NC(=O)C12)c1ccco1 (stereo not given),81.6%
16,ClC(Cl)c1nc(-c2ccccc2)n2nc(-c3ccccc3)cc2n1,86.9%
17,CC(C)(Sc1cc(C(C)(C)C)c(O)c(C(C)(C)C)c1)Sc1cc(C(C)(C)C)c(OC(=O)CCC(=O)O)c(C(C)(C)C)c1,67.4%
18,C=C(C)[C@@H]1CC[C@]2(C(=O)N3CCNCC3)CC[C@]3(C)[C@H](CC[C@@H]4[C@@](C)(CCC(=O)N5CCNCC5)[C@H](C(=C)C)CC[C@]43C)[C@@H]12,92.7%
19,CSc1ccc2c3c(n(CCCn4ccnc4)c(=O)c2c1)-c1ccccc1C3=O,69.2%
20,Nc1nc(N)c2c(n1)NC(c1cccc(Nc3ccnc4cc(C(F)(F)F)ccc34)c1)CC(c1ccc3c(c1)OCO3)=N2 (stereo not given),97.7%
